Screening data from PubChem BioAssay.
Only some compounds are listed: those with a hit (about 6% of all), similar ones and a draw of the others.
DRD3 antagonist – qHTS of D3 Dopamine Receptor Antagonist: qHTS. D(3) dopamine receptor (Homo sapiens), P35462. D3R cells, DiscoveRx beta-arrestin luminescence, antagonist mode; active compounds read low. max response, negative = inhibition, %. 2.5% of 360,000 active; in the data active = max response below about -50%; inconclusive = no clear call, values can overlap the other calls; also: % is scaled to controls: 0 for no effect and ±100 for the full control effect
Target sequence (P35462 whole entry, looked up): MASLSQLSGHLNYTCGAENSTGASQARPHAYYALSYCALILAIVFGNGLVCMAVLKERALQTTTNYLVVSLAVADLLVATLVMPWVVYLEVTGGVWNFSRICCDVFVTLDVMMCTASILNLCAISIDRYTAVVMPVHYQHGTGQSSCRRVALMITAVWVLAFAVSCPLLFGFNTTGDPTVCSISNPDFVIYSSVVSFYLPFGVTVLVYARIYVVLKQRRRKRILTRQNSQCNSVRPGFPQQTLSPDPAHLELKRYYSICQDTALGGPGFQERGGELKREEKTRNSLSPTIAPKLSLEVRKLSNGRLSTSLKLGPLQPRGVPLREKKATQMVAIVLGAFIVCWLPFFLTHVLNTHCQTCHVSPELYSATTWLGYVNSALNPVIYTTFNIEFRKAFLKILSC
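Cells expressing the human receptor were seeded at 1500 cells/well, incubated overnight at 37 degrees C in 5% CO2, then exposed to library compounds with dopamine controls for 90 minutes at 37 degrees C before luminescent detection.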
D1 potentiator – Potentiators of Human D1 Dopamine Receptor: qHTS; D(1A) dopamine receptor (Homo sapiens), P21728; HEK293 TREx D1 cells, calcium flux, dopamine EC20 potentiation; potentiation, % at 10 µM; 0.036% of 360,000 active; in the data active = potentiation above about 30%; also: 0% is about no effect
D1 ag – Allosteric Agonists of the Human D1 Dopamine Receptor: qHTS | D(1A) dopamine receptor (Homo sapiens), P21728 | HEK293 T-REx D1 cells, calcium flux, agonist mode | activation, % at 2 µM | 1% of 360,000 active; in the data active = activation above about 30%; also: 0% is about no effect
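Inducible HEK293 T-REx D1 cells, force-coupled to calcium signalling, were plated at 4000 cells/well with tetracycline and held overnight at 30 C. After no-wash calcium dye loading, compound-evoked calcium rise over 180 s flagged agonists.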
D3 ag – qHTS of D3 Dopamine Receptor Agonist: qHTS; D(3) dopamine receptor (Homo sapiens), P35462; D3R DiscoveRx beta-arrestin cells, luminescence, 90 min; max activation, %; 0.58% of 410,000 active; AID 652048, 2013; in the data active = max activation above about 30%; also: 0% is about no effect
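Agonist mode: compounds and dopamine controls were applied to plated cells for 90 min at 37 degrees C after an overnight attachment at 1500 cells/well. Luminescent read-out followed 30 - 60 minutes at room temperature with DiscoveRx detection reagent.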
D1 antagonist – Antagonist of Human D 1 Dopamine Receptor: qHTS | activity change, negative = inhibition, % at 10 µM | D(1A) dopamine receptor (Homo sapiens), P21728 | HEK293 TREx D1 cells, calcium flux, dopamine EC80; active compounds read low | 3.2% of 360,000 active; in the data active = activity change below about -30%; also: % is scaled to controls: 0 for no effect and ±100 for the full control effect
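Cells carrying a force-coupled, tetracycline-inducible human D1 receptor report calcium flux. Each well gets a 10 s baseline, compound with 180 s monitoring, then an EC80 dopamine stimulus with a second 180 s kinetic read.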
An asterisk follows results filed as active; ? = inconclusive; · = no result given.

SMILES	DRD3 antagonist	D1 potentiator	D1 ag	D3 ag	D1 antagonist
CCCOc1ccc(N2C(=O)CC(NCc3cccs3)C2=O)cc1 (centres undefined)	0	-3	-1	-3	-3
CC1CCN(C(=O)Cn2cc(SCC(=O)Nc3ccccc3C(F)(F)F)c3ccccc32)CC1	·	0	1	10	4
CN(C)CCNc1nc(-c2ccccc2)nnc1C(F)(F)F	-51*	-5	1	3	5
CCS(=O)(=O)N1CC(=O)N(c2cccc(C)c2C)C(C)(C(=O)NC2CCCCC2)C1 (centres undefined)	·	-1	2	-4	11
O=C(c1ccc(Br)cc1)N(Cc1ccco1)c1ccccn1	·	1	-3	-1	3
Cn1c(=O)c([N+](=O)[O-])c(N2CCN(Cc3ccc4c(c3)OCO4)CC2)c2ccccc21	12	-2	3	-17	-10
Nc1nc(=O)n(C2OC(CO)C(O)C2O)cc1F (centres undefined)	-78*	·	·	-17	·
Cc1oc(-c2ccccc2Cl)nc1Cn1c(SCc2cccc(F)c2)nc2cccnc21	·	4	13	44*	7
CCN1C(=O)C2(c3ccccc31)c1c(oc3ccccc3c1=O)C(=O)N2CCOC (centres undefined)	·	0	1	4	-9
CCC(C(=O)Nc1cc(C)ccc1C)n1c(=O)c(C(F)(F)F)nc2ccccc21 (centres undefined)	·	-1	1	7	8
O=C(NCCC(=O)N1CCN(c2ccccc2O)CC1)c1ccc(Cl)cc1	-5	-5	3	8	3
Cc1ccc(NC(=O)C[n+]2ccn(C3=C([O-])c4ccccc4C3=O)c2)cc1	0	-5	2	-8	-41*
O=C(CSC1CC(=O)N(CCc2ccccc2)C1=O)Nc1ccc(Br)cc1 (centres undefined)	1	-4	5	1	-3
CC(Cc1ccccc1)NC(=O)/C=C/c1ccc([N+](=O)[O-])cc1 (centres undefined)	3	-3	4	-3	-8
O=C(Nc1ccc(Cl)cc1)Nc1ccc(N2CCOCC2)cc1	-15	-4	9	-2	-16
NC(=O)C1CCN(C2=C(Cl)C(=O)c3ccccc3C2=O)CC1	-75*	-2	4	-11	1
COc1cccc(/C=C/C(=O)NNC(=O)CCN2CCN(Cc3ccccc3)CC2)c1	-53*	-4	4	-20	-10
CC(C)C(=O)Nc1cccc(NC(=O)c2cc3ccccc3o2)c1	4	-9	0	-3	-30*
Cc1csc(SCC(=O)Nc2sc3c(c2C#N)CCC3)n1	0	-4	1	-10	-31*
Cc1ccc(C(=O)OCC(=O)c2c[nH]c3ccccc23)cc1	12	-4	3	-2	-1
COc1ccc(OC)c(-c2cc(C(=O)NCc3ccco3)no2)c1	-54*	-16	3	-27	-34*
Cc1ccc(C(=O)NNc2cc(N3CCCC3)nc(N3CCCC3)n2)cc1	-52*	·	·	-9	·
CC(C)C(=O)Nc1cccc(COc2ccc(CN(Cc3ccccc3)C(=O)OC(C)(C)C)cc2)c1	105	·	·	36*	·
CCOCCCn1c(SCC(=O)Nc2ccc(F)cc2)nc2c(sc3ccccc32)c1=O	·	1	-1	-7	18
CC(C)OCCCNC(=O)CCCN1C(=O)CCn2nc(-c3cccn3C)cc21	·	-2	0	-11	3
SMILES	DRD3 antagonist	D1 potentiator	D1 ag	D3 ag	D1 antagonist
CC(C)(C)[C@@H]1COC(=O)[C@H](Cc2ccc(F)cc2)C/C=C\C[C@@H](CC(=O)N(CCO)Cc2ccccc2)C(=O)N1	28	·	·	42*	·
CCN(CCCNC(=O)c1nn(-c2ccc(OC)cc2)c(=O)c2c1c1ccccc1n2C)c1ccccc1	·	4	1	4	13
CCOc1ccc(NC(=O)N2CC3CCCN3c3ccccc32)cc1 (centres undefined)	·	3	0	-9	19
CN(C)c1ccc(/C=C2\SC(=O)N(CC(O)Cn3c4ccccc4c4ccccc43)C2=O)cc1 (centres undefined)	-13	-10	46*	-4	-7
CN(C)CCCN(C(=O)c1ccc(C(=O)c2ccccc2)cc1)c1nc2cc3c(cc2s1)OCO3	-55*	3	62*	-12	-7
COCCNc1nc2c(c(=O)n(C)c(=O)n2C)n1Cc1cccc(C)c1	47	-9	0	6	-50*
COC(=O)CCC(C)N1CCC(Oc2ccc(C(=O)N3CCCC3)cc2)CC1 (centres undefined)	-20	-4	0	-4	-30*
O=[N+]([O-])c1ccc2nc(-c3ccccc3[N+](=O)[O-])[nH]c2c1	-17	-9	10	-9	-39*
CCN(CC(=O)Nc1c(F)cccc1F)C(=O)Cc1c[nH]c2ccccc12	?	·	·	-2	·
CCCCCCN1CCN(C2CN(Cc3cn(Cc4ccccc4)nn3)S(=O)(=O)C2)CC1 (centres undefined)	-51*	·	·	-10	·
CCCN(CCC)c1ccc(C2N=C(N)Nc3nc4ccccc4n32)cc1 (centres undefined)	·	-6	0	9	-5
O=C(/C=C/c1ccccc1)Nc1cccnc1Oc1ccccc1F	5	0	9	-5	-39*
C=C1CC(COc2cc(=O)oc3ccccc23)(c2ccccc2)OC1=O (centres undefined)	-114*	·	·	-15	·
Cc1ccc(-n2c(SCCC(C)C)nc3sc4c(c3c2=O)CC(C)(C)OC4)cc1	·	0	-1	-19	-1
O=C(CCS(=O)(=O)c1ccc(F)cc1)Nc1nc(-c2ccccn2)cs1	0	0	5	-1	1
CCn1ccc2cc(S(=O)(=O)N3CCC(C(=O)NCc4ccc(OC)cc4)CC3)ccc21	·	-2	8	-1	-18
COc1ccccc1NS(=O)(=O)c1cc(NC(=S)NCCN2CCOCC2)ccc1N1CCOCC1	2	1	1	-10	-34*
OCCCc1nc2n(n1)C(c1cccs1)C=C(c1ccccc1)N2 (centres undefined)	·	·	34*	·	1
O=C(Nc1cc(-c2nc3ccccc3o2)ccc1Cl)c1sc2c([N+](=O)[O-])cccc2c1Cl	·	2	1	-21	16
Cc1cc(=O)n(CC(=O)NCCC(C)C)c2c1c(C)nn2C	·	-5	8	9	-26
CC(=O)Oc1ccc(N2C(=O)c3cccc4c([N+](=O)[O-])ccc(c34)C2=O)cc1	-100*	-8	2	-14	-41*
CCOc1ccc(S(=O)(=O)N(C)c2ccc(OCC(=O)NCC3CCCCC3)cc2)cc1	-79*	·	·	-11	·
Cc1c(NC(=O)c2ccc(N3CCCC3)c([N+](=O)[O-])c2)cccc1-c1nc2ccccc2s1	-51*	0	0	-32	6
COc1ccc(/C=C\c2onc(C)c2S(=O)(=O)N2CCC(C(=O)Nc3ccccc3OC)CC2)cc1	·	0	9	2	-20
CCOC(=O)c1ccc(Nc2nc3nonc3nc2Nc2cccc(C)c2C)cc1	·	-3	24	10	-39*
CN(C)c1ccc(P(=O)(CC(=O)N/N=C/c2ccc(C#N)cc2)OCCCl)cc1 (centres undefined)	-63*	-5	0	-25	-6
